Experimental data as given in PubChem BioAssay.

Test: growth suppression of yeast trafficking mutant, preliminary HTS, modulators of trafficking downstream of Golgi apparatus project, 1536-format plate, OD 615 nm (AID 637)
Details: yeast transport mutant growth, absorbance 615 nm, 18 h; hits give high values; in the data active = inhibition above about 30%; inactive = the rest

inhibition, inactive:
CCOC(=O)C1CCN(c2c(NC3CCCCCCC3)c(=O)c2=O)CC1 0.5%, Cc1c(/C(O)=C2/C(=O)C(=O)N(CCN3CCOCC3)C2c2cccs2)cnn1-c1ccccc1 (stereo not given) 0.16%, c1ccc(CSCc2cn3ccsc3n2)cc1 -3.49%, O=c1c2ccccc2nc(SCc2cn3ccsc3n2)n1-c1ccc(F)cc1 1.43%, Cc1cnc(C(=O)Nc2ccc(N3CCN(C(=O)OC(C)(C)C)CC3)cc2)cn1 -6.51%, COc1ccccc1N(C)S(=O)(=O)c1ccc(C(=O)NC2=NCCS2)cc1 -5.4%, C/C(N)=C(/C#N)C(=O)COC(=O)c1cc(S(=O)(=O)N2CCCCC2)ccc1C -3.83%, O=C(NCc1ccc2c(c1)OCO2)c1ccc(NS(=O)(=O)c2ccc3c(c2)OCCO3)cc1 -3.65%, Cc1nnc(SCC(=O)NC(C)(C)C)n1CCc1ccccc1 5.65%, CC(C)OC(=O)CSc1nnnn1-c1ccc2c(c1)OCCO2 -2.33%, Cc1sc2nc(SCC(=O)NCc3ccco3)n(CCc3ccccc3)c(=O)c2c1C 0.82%, CC(=O)Nc1ccn(-c2ccccc2)n1 -6.77%, O=P(O)(O)C(O)C(F)(F)C(F)(F)C(F)(F)C(F)F (stereo not given) -6.17%, COCCn1c(CN2CCN(c3ccccc3F)CC2)nc2c1c(=O)n(C)c(=O)n2C 1.5%, O=C(CN1CCN(C2CCCCC2)CC1)Nc1ccccc1-c1ccccc1 1.9%, COc1ccc(NC(=O)C23CCC(C)(C(=O)C2)C3(C)C)cc1 (stereo not given) 0.48%, CC(C)(C)c1nc(CN2CCOCC2)ccc1O -0.82%, CC(NC(=O)c1ccc2c(c1)OCO2)C(c1cccs1)N1CCOCC1 (stereo not given) -0.95%, Cc1ccccc1NS(=O)(=O)c1cc(C(=O)N2CCCC2)ccc1C -8.25%, O=C(C1CCCO1)N1CCc2ccccc21 (stereo not given) -0.32%, CCc1ccc(NS(=O)(=O)c2ccc3[nH]cc(C(=O)N4CCCCC4)c(=O)c3c2)cc1 -0.81%, O=C1COc2ccc(C(=O)COC(=O)CCc3ccc(S(=O)(=O)N4CCOCC4)cc3)cc2N1 1.67%, CC(C)CCNC(=O)C(c1ccco1)N(CC1CCCO1)C(=O)Cn1nnc2ccccc21 (stereo not given) -0.16%, CCOc1ccc(CCNC(=O)CCc2nc(-c3ccc(OC)cc3)no2)cc1OCC 3.17%, COc1cccc(-n2c(C)nc3c(cnn3-c3ccc(Cl)cc3)c2=O)c1 4.19%, CCOC(=O)c1sc2nc(SCC#N)n(CCCN3CCCC3=O)c(=O)c2c1C -1.48%, COc1ccc(-c2nc(SC)n(S(=O)(=O)c3ccccc3)n2)cc1 -10.8%, CC(=O)NCc1cccc(CNC(C)=O)n1 -6.67%, Cc1ccc(-c2nc(N)n(C(=O)c3cccnc3)n2)cc1 0.33%, CCOCCCNC(=O)c1cc2sc(Cl)cc2n1CC -0.95%, O=C(COc1ccc(S(=O)(=O)N2CCCC2)cc1Cl)NC1CC1 3.67%, O=C(CSc1nc2ccccc2nc1SCC(=O)N1CCOCC1)N1CCOCC1 0.17%, CCOc1ccc(/C=N/n2cnnc2)cc1 -3.93%, COc1cccc2cc(C(=O)N3CCc4ccccc43)c(=O)oc12 0.63%, Cc1n[nH]c(C)c1S(=O)(=O)Nc1ccc2c(c1)OCCO2 -4.29%, O=C(Cn1c(C(=O)NCC2CCCO2)cc2sccc21)c1ccccc1 (stereo not given) -5.56%, Nn1cc(-c2ccccc2)nc1SCC(=O)N1CCN(S(=O)(=O)c2ccccc2)CC1 -6.56%, COc1cc(C(N)=O)ccc1OCc1ccccc1 -7.14%, CCCCn1c(CN(C)Cc2ccccc2)nc2c1c(=O)n(C)c(=O)n2C -0.63%, CCOc1ccc(-c2nc(S(=O)(=O)c3ccccc3)c(NCc3cccnc3)o2)cc1 -1.13%
